Screens from PubChem.
Most compounds without a hit are left out; they make up all but 6.7% or so of the library.
C diff growth: blocks growth of Clostridium difficile; Clostridium difficile clinical isolate growth, OD600, 24 h; active compounds read low; growth activity, negative = inhibition, % at 16 µg/mL (by protocol); 86,000 tested, 0.25% active; AID 1259249;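 active means mean growth activity at or below -80% and every replicate also at or below -80%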;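 further: 0% = DMSO wells and -100% = levofloxacin 16 µg/mL wells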
T cruzi growth: blocks T. cruzi growth in NIH3T3 culture; 77,000 tested, 5.9% active; T. cruzi beta-gal in NIH3T3, GalScreen luminescence, 90 h; inhibition, % at 8.34 µM; AID 624255;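 active means mean inhibition above about 93%, with at least 55% of replicates each passing it, limit read from the data, passing the limit was not always enough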
Pf Dd2 inh: blocks growth of Plasmodium falciparum Dd2 parasites; P. falciparum Dd2 growth, SYBR Green, 72 h; active compounds read low; activity change, % at 10 µM; 94,000 tested, 2.3% active; in the data active means activity change below about -80%
* hit, by the source's call; / = not tested or not shown.

SMILES	C diff growth	T cruzi growth	Pf Dd2 inh
COCC(=O)N1CCC2(CC1)CN(Cc1cccc(OC)c1)[C@@H](CO)c1[nH]c3cc(OC)ccc3c12	3	/	-92*
CCCN1CCC2(CC1)CN(Cc1ccccc1OC)[C@H](CO)c1c2c2ccc(OC)cc2n1C	9	/	-92*
O=C(Nc1ccc(F)cc1)N1CCCCN2[C@H](CO)[C@H](c3ccc(C#Cc4ccccc4)cc3)[C@@H]2C1	-11	19	-83*
CC(=O)N1CC2(C1)[C@H](c1ccc(-c3ccc(C#N)cc3)cc1)[C@H](CO)N2C(C)=O	3	/	16
C/C=C/c1cnc2c(c1)C(=O)N([C@H](C)CO)C[C@H](C)[C@H](CN(C)C(=O)Nc1ccccc1F)O2	2	19	30
C[C@@H]1CN([C@@H](C)CO)C(=O)c2cc(NC(=O)C3CCCCC3)ccc2O[C@@H](C)CCCCO[C@H]1CN(C)C(=O)Nc1cccc2ccccc12	-4	70	-78
CO[C@H]1CN(C)C(=O)c2ccc(NC(=O)NC(C)C)cc2OC[C@H](C)N(Cc2ccccc2)C[C@H]1C	/	34	-47
COc1ccc(S(=O)(=O)Nc2ccc3c(c2)C(=O)N([C@H](C)CO)C[C@@H](C)[C@H](CN(C)C(=O)Nc2cccc4ccccc24)OCCCC[C@@H](C)O3)cc1	/	87	-32
Cc1ccc(S(=O)(=O)Nc2cccc3c2O[C@@H](CN(C)Cc2ccc(C(=O)Nc4ccccc4N)cc2)[C@@H](C)CN([C@H](C)CO)C3=O)cc1	8	/	-83*
CCCN(C)C[C@H]1OCCCC[C@@H](C)Oc2ccc(NS(C)(=O)=O)cc2C(=O)N([C@H](C)CO)C[C@@H]1C	3	38	0
CCCC(=O)Nc1ccc2c(c1)OC[C@H](C)N(C(=O)c1cccnc1)C[C@@H](C)[C@@H](OC)CN(C)C2=O	/	13	9
Cc1noc(C)c1S(=O)(=O)N(C)C[C@H]1OCCCC[C@@H](C)Oc2ccc(NC(=O)Nc3ccccc3)cc2C(=O)N([C@H](C)CO)C[C@@H]1C	3	/	-20
COc1ccccc1CN1C[C@@H]2N[C@H](C1)[C@@H]2c1ccc(-c2cccnc2)cc1	-3	/	-87*
O=C(CN1CCOCC1)N[C@H]1CC[C@@H](CCNS(=O)(=O)c2ccccc2F)O[C@@H]1CO	/	-3	22
CCCN(C)C[C@H]1OCCCC[C@@H](C)Oc2ccc(NS(=O)(=O)c3ccc(Cl)cc3)cc2C(=O)N([C@H](C)CO)C[C@@H]1C	-3	85	-14
CCC(=O)Nc1ccc2c(c1)OC[C@H](C)N(Cc1ccccn1)C[C@H](C)[C@H](OC)CN(C)C2=O	/	16	-84*
COc1ccccc1CNC(=O)C[C@H]1C[C@H]2c3cc(NC(=O)Cc4ccncc4)ccc3O[C@H]2[C@H](CO)O1	0	-10	-87*
C[C@H](CO)N1C[C@H](C)[C@@H](CN(C)Cc2ccc3c(c2)OCO3)Oc2c(NC(=O)c3cnccn3)cccc2C1=O	2	35	-10
CCCNC(=O)Nc1ccc2c(c1)OC[C@@H](C)N(Cc1ccccc1)C[C@@H](C)[C@H](OC)CN(C)C2=O	-2	44	-87*
CO[C@H]1CN(C)C(=O)c2ccc(NS(C)(=O)=O)cc2OC[C@@H](C)N(CC2CCOCC2)C[C@H]1C	/	-8	32
Cc1ccc(-c2ccc3c(c2)O[C@@H](CN(C)Cc2ccccn2)[C@H](C)CN([C@H](C)CO)S3(=O)=O)cc1	2	93	-52
CS(=O)(=O)N1[C@H](C#N)[C@@H](c2ccccc2-c2ccc(F)cc2)[C@@H]1CO	-2	/	-24
CCCC(=O)Nc1ccc2c(c1)OC[C@@H](C)N(CCc1ccccc1)C[C@H](C)[C@H](OC)CN(C)C2=O	/	-4	/
COc1ccccc1C#Cc1ccc2c(c1)[C@H]1[C@H](CCN1C(=O)c1ccc(F)cc1)[C@H](CO)N2	-97*	91	12
CN(C)CC(=O)N1[C@H](C#N)[C@@H](c2ccc(C#CC3CC3)cc2)[C@@H]1CO	3	84	4
SMILES	C diff growth	T cruzi growth	Pf Dd2 inh
C[C@H](CO)N1C[C@H](C)[C@@H](CN(C)S(=O)(=O)c2cn(C)cn2)Oc2ccc(NC(=O)Cc3cn(C)c4ccccc34)cc2C1=O	/	51	2
C[C@@H]1CCCCO[C@H](CN(C)C(=O)Nc2ccc(C(F)(F)F)cc2)[C@@H](C)CN([C@@H](C)CO)C(=O)c2cc(NC(=O)Nc3ccccc3)ccc2O1	-6	/	-85*
C[C@@H]1CN([C@H](C)CO)C(=O)c2cc(NC(=O)Nc3ccccc3)ccc2O[C@H]1CN(C)S(=O)(=O)c1ccccc1	5	21	15
Cc1ccc(S(=O)(=O)N[C@@H]2CC[C@H](CCn3cc(-c4ccccc4F)nn3)O[C@@H]2CO)cc1	-8	/	-36
C[C@H](O)C#Cc1ccc([C@H]2[C@@H](CO)N3CCCCN(S(=O)(=O)Cc4ccccc4)C[C@H]23)cc1	9	37	1
CCC(=O)N1C[C@H](C)[C@@H](OC)CN(C)C(=O)c2ccc(NC(=O)C3CCOCC3)cc2OC[C@H]1C	0	21	2
